This is a sample that favours compounds with a hit; in the whole collection about 7.3% have one here.
Rab9 promoter act – activators of Rab9 promoter; Huh7 Rab9 promoter-luciferase reporter, luminescence, 24 h; 320,000 compounds, 2.8% hits; Potency, µM (highest dose often 9.22 µM), without a hit: top-dose activation, negative = inhibition, hits mostly activators; also: % of control where 0% means no effect; nearly all actives have a fitted effect of over 60% in size
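Luminescence read-out: Huh7 cells stably expressing Rab9-luciferase, treated 24 h with compound at 37 °C, then lysed with luciferase reagent for 10 min at ambient before reading.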
SMN2 splice enh – enhancers of SMN2 splice variant expression; HEK293 SMN2-luciferase splicing reporter, luminescence, 30-36 h; Potency, µM (highest dose often 46.1 µM), without a hit: top-dose activity change, positive = activation, most hits filed as activators; 210,000 compounds, 2.8% hits; also: % of control where 0% means no effect; nearly all actives have a fitted effect of over 55% in size
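HEK293 cells carry an SMN2 […]–luciferase reporter in which exon 7 inclusion puts luciferase in frame. Cells were plated 10-12 h before compound addition, then incubated 30-36 h at 37C. ONE-Glo luminescence was read; sodium butyrate at 4.5 mM final served as control.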
Luc counter – blocks Kinase-Glo luciferase, a counter-screen artifact. Potency, µM (highest dose often 38.3 µM), without a hit: at the top dose activity change, negative = inhibition, usual class: inhibitors. Q27757. 200,000 compounds, 0.28% hits. Kinase-Glo luciferase, ATP luminescence, 8 min; also: % is scaled to controls: 0 for no effect and ±100 for the full control effect; nearly all actives have a fitted effect of over 60% in size
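Recombinant Kinase-Glo luciferase, 10 uM ATP (linear range), luciferin; imidazole pH 7.2 / KCl / MgCl2 / Tween / BSA buffer; 8 min RT; luminescence.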
NPC1 prom act – activates the NPC1 promoter; 320,000 compounds, 2.4% hits; Huh7 NPC1 promoter luciferase reporter, 24 h; Potency, µM (highest dose often 9.22 µM), inactives show top-dose activation, actives largely listed as activators; AID 485313; also: % of control where 0% means no effect; nearly all actives have a fitted effect of over 60% in size
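In 1536-well qHTS, Huh7 cells harboring an NPC1 promoter–luciferase construct received compound for 24 h; activation was quantified by luminescence following luciferase reagent addition.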
FLuc counter – counter-screen for miR-21 project: firefly luciferase inhibitors or activators | Potency, µM (highest dose often 57.5 µM), without a hit: top-dose activity change, negative = inhibition, most hits filed as inhibitors | AID 588342 | purified FLuc, Km substrates, luminescence inhibition | 360,000 compounds, 6.9% hits | P08659;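 also: plate controls were vehicle for no effect and reference inhibitor for full effect; nearly all actives have a fitted effect of over 55% in size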
Target sequence (P08659 whole entry, looked up): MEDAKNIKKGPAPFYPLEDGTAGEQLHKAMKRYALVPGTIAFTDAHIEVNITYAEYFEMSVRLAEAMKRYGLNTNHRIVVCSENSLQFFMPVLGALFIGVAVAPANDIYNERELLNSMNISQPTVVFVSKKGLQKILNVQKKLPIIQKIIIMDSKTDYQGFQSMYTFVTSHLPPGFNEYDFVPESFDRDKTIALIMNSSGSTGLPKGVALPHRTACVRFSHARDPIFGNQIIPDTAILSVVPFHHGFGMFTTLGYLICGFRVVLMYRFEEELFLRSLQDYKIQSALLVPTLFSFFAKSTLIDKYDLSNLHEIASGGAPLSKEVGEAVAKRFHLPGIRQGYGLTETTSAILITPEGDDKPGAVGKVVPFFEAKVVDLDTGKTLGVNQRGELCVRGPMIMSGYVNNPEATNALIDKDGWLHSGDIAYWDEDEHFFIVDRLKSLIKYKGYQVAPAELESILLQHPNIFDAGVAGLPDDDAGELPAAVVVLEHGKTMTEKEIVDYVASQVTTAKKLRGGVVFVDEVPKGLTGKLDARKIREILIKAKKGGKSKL
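Biochemical qHTS of compounds, final roughly 60 µM downward over six points, against 10 nM purified firefly luciferase using Km concentrations of substrates (10 uM D-luciferin, 10 uM ATP) in Tris acetate pH 7.5 buffer; luminescence output.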
Numbers without * were called inactive; ? = inconclusive; / = not tested or not shown; [ ] = dose if it differs, or a comment. Calls follow the shape of the dose curve; as a rule, active = well fitted curve in the direction sought with a large enough effect; inconclusive = small, poorly fitted or top-dose-only effect, or another doubt; inactive = no such curve, though single readings can be large; an effect the other way counts as inactive or inconclusive. Potency is read from the fitted curve at half-maximal effect.

SMILES	Rab9 promoter act	SMN2 splice enh	Luc counter	NPC1 prom act	FLuc counter
CCOc1ccc(NC(=O)c2sc3nc4c(cc3c2N)CCCCCC4)cc1	/	7.3%	/	/	5.5%
CCOC(=O)N1CCc2c(sc(NC(=O)c3ccc(Cl)s3)c2C(N)=O)C1	2.4%	-92.3%	6.2%	-0.7%	10.7µM*
O=C1CC(c2ccc(O)c(O)c2)Oc2cc(O)cc(O)c21 (configuration not stated)	-10.6%	-18.1%	-0.7%	-12.1%	-13.0%
O=C1CSC(=S)N1/N=C/c1ccc2c(c1)OCCO2	-4.0%	/	/	-4.2%	16.9µM*
COc1ccc(NC(=O)c2cnc(Nc3ccc(C)c(Cl)c3)c3ccccc23)c(OC)c1	/	5.1%	/	/	-1.7%
CCn1c(=O)cc(SCC(=O)N2CCN(C3CCCCC3)CC2)c2ccccc21	-10.9%	10µM*	3.9%	-6.6%	3.0%
COc1ccc(/C=C2\CCc3c2nc2ccccc2c3C(=O)O)cc1OC	0.316µM*	/	/	0.398µM*	0.301µM*
CCOc1ccccc1CNC(=O)CCCn1c(=O)c2cccn2c2ccc(F)cc21	/	/	/	/	-14.4%
Cc1cccc(Nc2nc(C)cc(C)n2)c1	-3.2%	/	/	-4.3%	-16.7%
COc1ccccc1N1CCN(c2ccc(=O)n(CC(=O)NCc3ccc(F)cc3)n2)CC1	/	/	/	/	-7.3%
CC(Oc1ccccc1)C(=O)NC1=NCCS1 (configuration not stated)	3.16µM*	14.1µM*	-6.5%	?	15.1µM*
O=C(Nc1ccc2[nH]ccc2c1)c1ccc(F)cc1	0.501µM*	/	/	0.398µM*	1.51µM*
COc1ccc(-c2cn3c(C)c(C(=O)NC(C)C)sc3n2)cc1	?	-3.6%	-5.0%	24.4%	?
CN(C)S(=O)(=O)c1ccc2c(c1)N(CC(=O)Nc1ccc(OC(F)(F)F)cc1)C(=O)CS2	/	/	/	/	-14.9%
Cc1cc(C)c2c(c1)C(=O)/C(=C/c1ccc(C(=O)O)cc1)CC2	19.8%	/	/	18.9%	19µM*
CCCS(=O)(=O)N1CCCC(C(=O)NCCCOC)C1 (configuration not stated)	/	/	/	/	-0.2%
O=C(CCS(=O)(=O)c1ccccc1)Nc1nc2cc3c(cc2s1)OCO3	18.6%	/	/	21.7%	13.5µM*
CC(C)C(=O)N1CCN(c2ccc(NC(=O)c3ccc([N+](=O)[O-])o3)cc2Cl)CC1	-39.5%	-0.9%	0.0%	-11.8%	1.1%
Cc1ccc(-c2noc(COC(=O)c3ccco3)n2)cc1	4.0%	/	/	19.5%	9.53µM*
O=S(=O)(Nc1cccc(-c2ccc(N3CCOCC3)nn2)c1)c1ccc(F)cc1F	/	/	/	/	7.57µM*
Cc1ccc(NC(=O)c2nsc(Cl)c2Cl)cc1	2.82µM*	/	/	3.55µM*	1.69µM*
COc1ccc(-c2nn(-c3cccc([N+](=O)[O-])c3)c3c2cnc2cc4c(cc23)OCO4)cc1	/	/	/	/	-6.6%
CCCN(C/C=C/I)C1CCc2cccc(O)c2C1 (configuration not stated)	/	-15.8%	/	/	/
O=C(CN1C(=O)NC2(CCCC2)C1=O)NNC(=O)c1ccc(Cl)cc1	-2.5%	/	/	0.4%	-2.8%
O=c1c(=Nc2ccccc2O)c(=O)c2ccccc12	3.55µM*	11.2µM*	-1.9%	?	-18.7%
SMILES	Rab9 promoter act	SMN2 splice enh	Luc counter	NPC1 prom act	FLuc counter
Cc1ccc(C(=O)Nc2ccc3oc(-c4ccncc4)nc3c2)c(Cl)c1	/	-20.6%	/	/	?
CN(C)c1cnn(-c2ccccc2)c(=O)c1Cl	12.5%	21.3%	1.3%	13.4%	?
COc1cccc(NC(=O)CN(C)C(=O)c2csc3c2CCCC3)c1	10.2%	/	/	1.3%	9.9%
COc1ccc(C(=O)Nn2c(SCC(=O)NC3CCCC3)nc3ccccc3c2=O)cc1	0.891µM*	-41.1%	-8.8%	3.16µM*	9.53µM*
Oc1cc(-n2cccn2)c(O)cc1-n1cccn1	-2.0%	/	/	-0.5%	16.9µM*
COc1ccc(NC(=O)/C(C#N)=C/c2cc(C)n(-c3ccc(F)cc3)c2C)cc1	/	3.4%	/	/	?
Cc1cccc(C(=O)Nc2ccc3ccccc3c2)c1	0.631µM*	/	/	?	2.39µM*
Cc1noc(C)c1-c1ccc2ncnc(NCc3ccccc3)c2c1	/	2.82µM*	-2.6%	/	/
C=CCc1c(C)nc2nc(SCC(=O)Nc3ccccc3CC)nn2c1C	/	/	/	/	5.7%
CCOC(=O)c1c(C)[nH]c(C(=O)OCC(=O)c2ccccc2)c1C	0.447µM*	/	/	0.501µM*	0.849µM*
Nc1nonc1C(=O)N/N=C/c1cc2c(cc1[N+](=O)[O-])OCO2	3.7%	/	/	-5.7%	-0.8%
CC(C)C(=O)Nc1ccc(NC(=O)CCc2ccccc2)cn1	-6.0%	-3.9%	-4.5%	0.2%	6.7%
COc1cc(C)ccc1OCCOc1c(C)cccc1Cl	?	-11.0%	-4.8%	16.6%	26.9µM*
CC(C)CC1NC(=O)N(CC(=O)c2ccc3c(c2)OCCO3)C1=O (configuration not stated)	1.12µM*	12.6µM*	7.4%	2.82µM*	10.7µM*
O=C(Nc1ccc2c(c1)OCCO2)c1ccc(Br)o1	1.58µM*	14.1µM*	?	1.26µM*	2.13µM*
Cc1ccc(S(=O)(=O)CCC(=O)c2ccc(F)cc2)cc1	10.0%	/	/	-1.6%	2.6%
Cc1cc(-c2ccc(C)c(S(=O)(=O)N3CCN(c4cccc(C(F)(F)F)c4)CC3)c2)on1	/	/	/	/	-1.2%
COc1ccc2c(Sc3ccc(C)cc3)c(C(=O)NCCc3ccccc3)[nH]c2c1	/	/	/	/	-2.9%
N/C(=N\OC(=O)Cc1ccc(-c2ccccc2)cc1)c1ccccn1	5.0%	-32.7%	7.2%	17.5%	?
COc1ccc(NC(=O)CN(C)S(=O)(=O)c2ccc3nc(C)sc3c2)cc1	/	/	/	/	-0.5%
CCCCSc1ncnc2c1c(-c1ccccc1)cn2-c1cccc(F)c1	/	7.6%	/	/	-3.8%
COc1ccc(-c2nc3ccccc3o2)cc1NC(=O)c1cc(Br)ccc1OC	/	-8.3%	/	/	1.0%
COc1cccc(NC(=O)c2oc3ccccc3c2NC(C)=O)c1	3.55µM*	?	-6.8%	?	?
Cc1cccc(N=Nc2c(C)[nH]n(C(N)=S)c2=O)c1C	3.98µM*	?	-0.9%	?	12µM*
Cn1c(/C=C/c2cccc(Br)c2)nc2ccccc2c1=O	-5.2%[1.84 µM]	/	/	27.8%	15.1µM*
Cn1ccnc1SCC(=O)c1c[nH]c2ccccc12	3.55µM*	17.8µM*	-22.9%	3.98µM*	19µM*
c1ccc2c(-c3csc(-c4ccncc4)n3)c[nH]c2c1	?	12.6µM*	0.3%	1.0%	7.57µM*
CC(=O)c1ccc(NC(=O)c2ccc(CN3C(=O)CCn4nc(C)cc43)cc2)cc1	/	/	/	/	-13.6%

From PubChem
